# Data taken from PMC7862700, “An all-to-all approach to the identification of sequence-specific readers for epigenetic DNA modifications on cytosine”.
# How the values were obtained:
# Test in all cases: DAPPL (digital affinity profiling via proximity ligation, sequencing); 10 mM Tris-HCl pH 7.5, 50 mM NaCl, 1 mM DTT, 4% glycerol, room temperature, 30 min; GST-TFs on glutathione beads, 16-mer random dsDNA library, 0.1% formaldehyde crosslink after washing; high values mean tight binding
# FLI1 = target: T1, FLI1 (Homo sapiens, UniProt Q01543 1-452); details: protein: recombinant; tags: N-terminal GST; dsDNA, one strand shown
# T1 sequence: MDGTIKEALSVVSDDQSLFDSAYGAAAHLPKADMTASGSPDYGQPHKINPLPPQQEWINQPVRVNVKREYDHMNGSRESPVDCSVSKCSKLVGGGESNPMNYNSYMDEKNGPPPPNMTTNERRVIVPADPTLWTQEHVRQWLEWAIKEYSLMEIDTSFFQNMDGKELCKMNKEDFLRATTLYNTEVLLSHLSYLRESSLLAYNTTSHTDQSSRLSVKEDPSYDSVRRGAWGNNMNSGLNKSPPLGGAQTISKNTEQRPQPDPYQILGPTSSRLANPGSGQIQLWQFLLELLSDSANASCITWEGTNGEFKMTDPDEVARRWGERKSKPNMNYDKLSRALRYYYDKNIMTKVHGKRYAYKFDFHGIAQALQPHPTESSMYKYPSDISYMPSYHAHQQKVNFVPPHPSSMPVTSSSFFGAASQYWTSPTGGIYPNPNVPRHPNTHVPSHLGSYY
# In short: (§1)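 Pools were built from human transcription factors expressed in yeast as GST fusions, captured on glutathione beads and DNA-barcoded, along with a tag-only sample. Incubation with 200 nmole of a 16-mer random double-stranded DNA library lasted 30 min at room temperature in Tris/NaCl/DTT/glycerol buffer, and was followed by washing, 0.1% formaldehyde crosslinking, proximity ligation, PCR amplification and Illumina NextSeq500 sequencing. Binding signal is the quotient of each hexamer's read frequency for a factor and its frequency for the tag-only sample.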
# ELK1 = target: T2, ELK1 (Homo sapiens, UniProt P19419 1-428); details: protein: recombinant; tags: N-terminal GST; dsDNA, one strand shown
# T2 sequence: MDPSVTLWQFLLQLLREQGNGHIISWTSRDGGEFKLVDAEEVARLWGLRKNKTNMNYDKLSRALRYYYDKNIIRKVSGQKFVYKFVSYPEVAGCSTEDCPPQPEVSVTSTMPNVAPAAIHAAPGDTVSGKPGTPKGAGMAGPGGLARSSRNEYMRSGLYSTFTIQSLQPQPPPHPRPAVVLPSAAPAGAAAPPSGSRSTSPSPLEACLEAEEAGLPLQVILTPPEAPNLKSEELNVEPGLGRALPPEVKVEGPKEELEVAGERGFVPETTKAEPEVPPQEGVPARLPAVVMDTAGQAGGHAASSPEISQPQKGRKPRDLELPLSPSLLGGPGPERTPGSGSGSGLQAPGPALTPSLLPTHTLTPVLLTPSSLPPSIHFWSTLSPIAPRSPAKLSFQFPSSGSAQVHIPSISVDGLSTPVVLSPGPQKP
# In short: as §1
# GABPA = target: T3, GABPA (Homo sapiens, UniProt Q06546 1-454); details: protein: recombinant; tags: N-terminal GST; dsDNA, one strand shown
# T3 sequence: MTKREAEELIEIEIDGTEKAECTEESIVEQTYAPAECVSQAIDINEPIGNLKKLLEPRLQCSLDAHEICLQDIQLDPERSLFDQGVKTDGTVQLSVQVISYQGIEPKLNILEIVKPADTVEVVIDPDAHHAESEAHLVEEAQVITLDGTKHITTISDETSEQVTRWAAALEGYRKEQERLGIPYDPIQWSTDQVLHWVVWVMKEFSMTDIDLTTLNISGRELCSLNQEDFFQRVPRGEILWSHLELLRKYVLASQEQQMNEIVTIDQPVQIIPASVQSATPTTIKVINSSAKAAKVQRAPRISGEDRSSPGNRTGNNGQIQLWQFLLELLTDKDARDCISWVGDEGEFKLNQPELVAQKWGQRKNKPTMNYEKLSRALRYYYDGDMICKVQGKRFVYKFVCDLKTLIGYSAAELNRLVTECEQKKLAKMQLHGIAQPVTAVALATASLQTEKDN
# In short: as §1
# ERG = target: T4, ERG (Homo sapiens, UniProt P11308 1-479); details: protein: recombinant; tags: N-terminal GST; dsDNA, one strand shown
# T4 sequence: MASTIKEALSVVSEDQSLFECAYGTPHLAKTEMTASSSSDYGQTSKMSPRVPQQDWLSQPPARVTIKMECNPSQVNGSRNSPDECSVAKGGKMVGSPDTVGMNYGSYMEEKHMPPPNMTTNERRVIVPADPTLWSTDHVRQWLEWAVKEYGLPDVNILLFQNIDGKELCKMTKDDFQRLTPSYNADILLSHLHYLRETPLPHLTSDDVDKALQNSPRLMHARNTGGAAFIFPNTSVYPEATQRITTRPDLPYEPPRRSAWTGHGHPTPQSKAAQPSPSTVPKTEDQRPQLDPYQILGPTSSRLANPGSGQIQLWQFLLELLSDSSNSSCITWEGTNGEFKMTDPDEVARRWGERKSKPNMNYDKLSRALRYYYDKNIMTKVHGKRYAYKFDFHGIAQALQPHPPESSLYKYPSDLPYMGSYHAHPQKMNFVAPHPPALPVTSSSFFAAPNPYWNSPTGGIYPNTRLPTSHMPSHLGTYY
# In short: as §1
# ELF1 = ELF1 (Homo sapiens, UniProt P32519 1-619); details: protein: recombinant; tags: N-terminal GST; dsDNA, one strand shown
# ELF1, sequence (P32519 whole entry): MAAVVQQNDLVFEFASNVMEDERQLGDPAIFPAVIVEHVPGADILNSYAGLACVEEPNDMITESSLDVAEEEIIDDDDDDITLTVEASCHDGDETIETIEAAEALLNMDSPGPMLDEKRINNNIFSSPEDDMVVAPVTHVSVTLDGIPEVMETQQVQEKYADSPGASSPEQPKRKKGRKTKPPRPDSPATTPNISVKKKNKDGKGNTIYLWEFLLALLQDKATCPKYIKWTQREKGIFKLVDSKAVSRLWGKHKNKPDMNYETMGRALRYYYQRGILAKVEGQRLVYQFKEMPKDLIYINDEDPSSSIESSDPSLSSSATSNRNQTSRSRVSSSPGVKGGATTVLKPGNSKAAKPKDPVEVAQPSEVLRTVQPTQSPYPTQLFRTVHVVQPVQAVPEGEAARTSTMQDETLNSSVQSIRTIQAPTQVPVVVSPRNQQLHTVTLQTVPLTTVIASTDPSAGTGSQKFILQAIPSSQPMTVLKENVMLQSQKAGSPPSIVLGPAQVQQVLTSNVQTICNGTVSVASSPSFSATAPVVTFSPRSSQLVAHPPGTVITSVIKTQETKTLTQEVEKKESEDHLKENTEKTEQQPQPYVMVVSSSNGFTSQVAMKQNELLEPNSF
# In short: as §1
# EHF = target: T5, EHF (Homo sapiens, UniProt Q9NZC4 1-300); details: protein: recombinant; tags: N-terminal GST; dsDNA, one strand shown
# T5 sequence: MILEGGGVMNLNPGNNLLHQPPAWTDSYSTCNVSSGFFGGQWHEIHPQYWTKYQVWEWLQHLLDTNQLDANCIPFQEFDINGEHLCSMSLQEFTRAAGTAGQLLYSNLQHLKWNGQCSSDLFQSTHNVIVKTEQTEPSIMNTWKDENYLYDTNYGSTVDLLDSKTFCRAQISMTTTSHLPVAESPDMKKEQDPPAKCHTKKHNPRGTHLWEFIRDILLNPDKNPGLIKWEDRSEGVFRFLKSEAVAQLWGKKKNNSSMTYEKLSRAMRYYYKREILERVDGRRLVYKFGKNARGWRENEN
# In short: as §1
# SPI1 = SPI1 (Homo sapiens, UniProt P17947 1-270); details: protein: recombinant; tags: N-terminal GST; dsDNA, one strand shown
# In short: as §1
# SPIB = SPIB (Homo sapiens, UniProt Q01892 1-262); details: protein: recombinant; tags: N-terminal GST; dsDNA, one strand shown
# SPIB, sequence (Q01892 whole entry): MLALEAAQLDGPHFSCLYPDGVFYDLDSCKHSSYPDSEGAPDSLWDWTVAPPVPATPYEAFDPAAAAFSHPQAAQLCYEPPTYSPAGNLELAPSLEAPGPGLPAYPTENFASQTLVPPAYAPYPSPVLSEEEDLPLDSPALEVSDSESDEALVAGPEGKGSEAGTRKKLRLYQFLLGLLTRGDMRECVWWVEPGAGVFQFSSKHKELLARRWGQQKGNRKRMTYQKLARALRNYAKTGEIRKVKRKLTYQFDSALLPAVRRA
# In short: as §1
# ELK3 = target: T6, ELK3 (Homo sapiens, UniProt P41970 1-407); details: protein: recombinant; tags: N-terminal GST; dsDNA, one strand shown
# T6 sequence: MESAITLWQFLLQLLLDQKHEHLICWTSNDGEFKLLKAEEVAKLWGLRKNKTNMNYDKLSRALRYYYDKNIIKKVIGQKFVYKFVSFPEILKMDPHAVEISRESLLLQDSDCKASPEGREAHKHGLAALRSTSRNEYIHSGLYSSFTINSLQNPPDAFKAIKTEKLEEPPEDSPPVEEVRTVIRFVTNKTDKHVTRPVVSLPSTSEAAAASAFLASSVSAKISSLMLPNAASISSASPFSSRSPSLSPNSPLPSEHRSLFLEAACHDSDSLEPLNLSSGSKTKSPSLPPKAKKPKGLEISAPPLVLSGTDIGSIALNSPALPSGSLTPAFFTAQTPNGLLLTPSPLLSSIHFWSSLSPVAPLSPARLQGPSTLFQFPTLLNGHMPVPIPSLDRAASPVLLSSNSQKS
# In short: as §1
# FEV = target: T7, FEV (Homo sapiens, UniProt Q99581 1-238); details: protein: recombinant; tags: N-terminal GST; dsDNA, one strand shown
# T7 sequence: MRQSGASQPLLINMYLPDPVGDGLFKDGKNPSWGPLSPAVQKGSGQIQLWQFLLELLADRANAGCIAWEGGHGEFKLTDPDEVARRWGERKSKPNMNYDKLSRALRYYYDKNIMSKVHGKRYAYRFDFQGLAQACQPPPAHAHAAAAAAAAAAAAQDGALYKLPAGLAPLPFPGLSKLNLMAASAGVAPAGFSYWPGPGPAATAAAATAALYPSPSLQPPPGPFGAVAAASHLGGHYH
# In short: as §1
# ETV5 = ETV5 (Homo sapiens, UniProt P41161 1-510); details: protein: recombinant; tags: N-terminal GST; dsDNA, one strand shown
# ETV5, sequence (P41161 whole entry): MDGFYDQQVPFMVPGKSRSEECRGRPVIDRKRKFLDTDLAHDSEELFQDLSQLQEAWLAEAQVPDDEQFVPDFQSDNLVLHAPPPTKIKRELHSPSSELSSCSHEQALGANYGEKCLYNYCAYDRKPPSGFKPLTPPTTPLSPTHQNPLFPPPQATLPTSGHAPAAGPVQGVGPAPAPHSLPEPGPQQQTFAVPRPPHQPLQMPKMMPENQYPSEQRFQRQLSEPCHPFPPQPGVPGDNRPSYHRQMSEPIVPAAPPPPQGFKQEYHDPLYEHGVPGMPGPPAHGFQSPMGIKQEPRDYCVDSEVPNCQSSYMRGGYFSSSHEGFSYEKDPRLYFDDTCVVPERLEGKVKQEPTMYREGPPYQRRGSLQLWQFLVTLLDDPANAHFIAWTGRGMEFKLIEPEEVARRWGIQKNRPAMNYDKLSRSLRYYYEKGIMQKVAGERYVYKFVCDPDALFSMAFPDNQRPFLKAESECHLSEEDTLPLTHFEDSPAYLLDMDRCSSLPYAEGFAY
# In short: as §1
# HSF1 = HSF1 (Homo sapiens, UniProt Q00613 1-529); details: protein: recombinant; tags: N-terminal GST; chain copies: 3; dsDNA, one strand shown
# HSF1, sequence (Q00613 whole entry): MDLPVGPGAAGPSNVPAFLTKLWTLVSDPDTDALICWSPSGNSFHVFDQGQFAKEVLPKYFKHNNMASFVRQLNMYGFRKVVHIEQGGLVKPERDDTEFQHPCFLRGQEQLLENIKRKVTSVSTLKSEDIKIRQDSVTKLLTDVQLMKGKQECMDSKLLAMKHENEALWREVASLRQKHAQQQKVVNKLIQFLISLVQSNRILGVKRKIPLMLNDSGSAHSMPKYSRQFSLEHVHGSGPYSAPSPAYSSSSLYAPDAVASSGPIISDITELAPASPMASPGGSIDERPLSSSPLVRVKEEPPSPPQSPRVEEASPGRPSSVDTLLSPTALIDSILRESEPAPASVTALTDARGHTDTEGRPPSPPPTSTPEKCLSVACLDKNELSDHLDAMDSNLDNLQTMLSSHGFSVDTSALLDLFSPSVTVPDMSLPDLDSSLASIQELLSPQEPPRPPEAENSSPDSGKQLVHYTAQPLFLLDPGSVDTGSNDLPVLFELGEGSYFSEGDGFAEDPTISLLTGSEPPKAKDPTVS
# In short: as §1
# SPIC = target: T8, SPIC (Homo sapiens, UniProt Q8N5J4 1-248); details: protein: recombinant; tags: N-terminal GST; dsDNA, one strand shown
# T8 sequence: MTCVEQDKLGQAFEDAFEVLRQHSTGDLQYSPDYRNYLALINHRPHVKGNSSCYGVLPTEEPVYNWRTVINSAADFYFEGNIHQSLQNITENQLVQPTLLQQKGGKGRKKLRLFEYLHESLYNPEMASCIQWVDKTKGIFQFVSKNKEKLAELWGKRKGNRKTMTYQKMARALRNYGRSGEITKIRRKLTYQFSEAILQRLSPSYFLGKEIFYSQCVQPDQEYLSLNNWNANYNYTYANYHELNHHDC
# In short: as §1
# ELF4 = ELF4 (Homo sapiens, UniProt Q99607 1-663); details: protein: recombinant; tags: N-terminal GST; dsDNA, one strand shown
# ELF4, sequence (Q99607 whole entry): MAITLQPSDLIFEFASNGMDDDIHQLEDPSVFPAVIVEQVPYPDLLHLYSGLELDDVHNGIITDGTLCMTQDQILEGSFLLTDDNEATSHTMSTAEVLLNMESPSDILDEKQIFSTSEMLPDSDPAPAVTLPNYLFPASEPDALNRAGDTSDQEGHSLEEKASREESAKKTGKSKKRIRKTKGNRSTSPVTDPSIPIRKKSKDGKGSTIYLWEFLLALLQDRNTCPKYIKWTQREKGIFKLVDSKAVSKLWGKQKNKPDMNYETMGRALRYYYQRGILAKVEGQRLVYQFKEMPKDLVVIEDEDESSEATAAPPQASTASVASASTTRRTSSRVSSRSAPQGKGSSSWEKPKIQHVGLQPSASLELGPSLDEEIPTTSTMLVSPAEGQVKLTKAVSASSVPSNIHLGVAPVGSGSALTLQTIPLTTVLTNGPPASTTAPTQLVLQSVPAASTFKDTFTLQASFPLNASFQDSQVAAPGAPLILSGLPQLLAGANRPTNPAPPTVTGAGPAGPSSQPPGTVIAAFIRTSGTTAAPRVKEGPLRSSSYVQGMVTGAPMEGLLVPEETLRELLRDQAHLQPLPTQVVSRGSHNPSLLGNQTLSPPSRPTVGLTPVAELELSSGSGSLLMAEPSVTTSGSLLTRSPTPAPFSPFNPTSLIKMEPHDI
# In short: as §1
# ELK4 = target: T9, ELK4 (Homo sapiens, UniProt P28324-2 1-405); details: protein: recombinant; tags: N-terminal GST; dsDNA, one strand shown
# T9 sequence: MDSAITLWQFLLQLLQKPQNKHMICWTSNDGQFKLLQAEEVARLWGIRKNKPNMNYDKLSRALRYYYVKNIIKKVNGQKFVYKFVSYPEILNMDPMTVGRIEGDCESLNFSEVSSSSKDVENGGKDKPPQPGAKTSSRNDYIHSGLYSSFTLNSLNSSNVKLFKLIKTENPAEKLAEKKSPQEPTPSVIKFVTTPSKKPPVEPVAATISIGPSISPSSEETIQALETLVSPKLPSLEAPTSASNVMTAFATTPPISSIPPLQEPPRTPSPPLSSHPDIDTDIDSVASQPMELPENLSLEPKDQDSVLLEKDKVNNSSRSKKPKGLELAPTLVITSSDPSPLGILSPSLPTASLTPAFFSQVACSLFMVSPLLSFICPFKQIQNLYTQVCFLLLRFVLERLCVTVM
# In short: as §1
# ETV2 = target: T10, ETV2 (Homo sapiens, UniProt O00321 1-342); details: protein: recombinant; tags: N-terminal GST; dsDNA, one strand shown
# T10 sequence: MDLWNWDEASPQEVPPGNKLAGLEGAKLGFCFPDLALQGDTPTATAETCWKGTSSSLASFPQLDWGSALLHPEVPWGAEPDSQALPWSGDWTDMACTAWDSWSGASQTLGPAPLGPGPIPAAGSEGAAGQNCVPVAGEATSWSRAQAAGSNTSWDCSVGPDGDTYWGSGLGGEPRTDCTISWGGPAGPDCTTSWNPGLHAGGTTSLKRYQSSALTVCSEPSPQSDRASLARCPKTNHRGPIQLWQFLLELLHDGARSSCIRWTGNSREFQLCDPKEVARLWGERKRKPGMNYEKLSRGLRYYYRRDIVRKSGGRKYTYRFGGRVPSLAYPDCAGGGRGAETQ
# In short: as §1
# ELF3 = target: T11, ELF3 (Homo sapiens, UniProt P78545 1-371); details: protein: recombinant; tags: N-terminal GST; dsDNA, one strand shown
# T11 sequence: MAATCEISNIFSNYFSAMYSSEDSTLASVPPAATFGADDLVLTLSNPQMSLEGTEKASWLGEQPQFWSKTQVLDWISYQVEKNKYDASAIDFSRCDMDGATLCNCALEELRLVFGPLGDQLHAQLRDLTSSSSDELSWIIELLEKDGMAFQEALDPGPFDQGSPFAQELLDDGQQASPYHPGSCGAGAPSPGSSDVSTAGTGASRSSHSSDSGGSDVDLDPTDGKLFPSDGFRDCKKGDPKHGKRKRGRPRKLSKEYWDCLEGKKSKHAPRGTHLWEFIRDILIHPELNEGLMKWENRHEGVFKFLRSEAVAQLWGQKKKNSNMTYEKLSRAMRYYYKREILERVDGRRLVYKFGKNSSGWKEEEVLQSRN
# In short: as §1
# CRX = CRX (Homo sapiens, UniProt O43186 1-299); details: protein: recombinant; tags: N-terminal GST; dsDNA, one strand shown
# CRX, sequence (O43186 whole entry): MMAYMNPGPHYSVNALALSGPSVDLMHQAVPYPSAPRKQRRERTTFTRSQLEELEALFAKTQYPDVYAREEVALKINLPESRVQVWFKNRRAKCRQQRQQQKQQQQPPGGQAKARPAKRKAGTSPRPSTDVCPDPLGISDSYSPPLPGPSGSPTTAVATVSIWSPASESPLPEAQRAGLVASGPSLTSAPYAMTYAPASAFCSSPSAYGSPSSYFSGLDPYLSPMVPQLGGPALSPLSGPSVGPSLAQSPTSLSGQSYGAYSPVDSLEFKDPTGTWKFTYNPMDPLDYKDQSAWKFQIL
# In short: as §1
# ETV1 = ETV1 (Homo sapiens, UniProt P50549 1-477); details: protein: recombinant; tags: N-terminal GST; dsDNA, one strand shown
# ETV1, sequence (P50549 whole entry): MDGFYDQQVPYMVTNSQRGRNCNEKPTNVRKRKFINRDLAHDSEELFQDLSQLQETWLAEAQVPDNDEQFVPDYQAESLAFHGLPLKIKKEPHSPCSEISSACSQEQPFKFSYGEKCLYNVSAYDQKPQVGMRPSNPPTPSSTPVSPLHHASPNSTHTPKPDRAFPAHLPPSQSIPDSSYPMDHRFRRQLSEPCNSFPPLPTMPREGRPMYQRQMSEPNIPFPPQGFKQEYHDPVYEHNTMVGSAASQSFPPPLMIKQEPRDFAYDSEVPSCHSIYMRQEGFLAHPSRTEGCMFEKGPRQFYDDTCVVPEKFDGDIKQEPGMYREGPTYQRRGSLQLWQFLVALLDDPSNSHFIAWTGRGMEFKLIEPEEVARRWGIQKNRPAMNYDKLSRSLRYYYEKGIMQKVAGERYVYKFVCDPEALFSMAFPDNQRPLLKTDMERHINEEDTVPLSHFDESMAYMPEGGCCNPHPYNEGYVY
# In short: as §1
sequence,measurement,setting,value
ATATTG,binding signal,FLI1,"1.25 fold enrichment (6-mer frequency, TF over GST control)"
same,binding signal,ELK1,"1.31 fold enrichment (6-mer frequency, TF over GST control)"
same,binding signal,GABPA,"1.32 fold enrichment (6-mer frequency, TF over GST control)"
same,binding signal,ERG,"1.25 fold enrichment (6-mer frequency, TF over GST control)"
same,binding signal,ELF1,"1.31 fold enrichment (6-mer frequency, TF over GST control)"
same,binding signal,EHF,"1.3 fold enrichment (6-mer frequency, TF over GST control)"
same,binding signal,SPI1,"1.28 fold enrichment (6-mer frequency, TF over GST control)"
same,binding signal,SPIB,"1.28 fold enrichment (6-mer frequency, TF over GST control)"
same,binding signal,ELK3,"1.29 fold enrichment (6-mer frequency, TF over GST control)"
same,binding signal,FEV,"1.33 fold enrichment (6-mer frequency, TF over GST control)"
same,binding signal,ETV5,"1.37 fold enrichment (6-mer frequency, TF over GST control)"
same,binding signal,HSF1,"1.19 fold enrichment (6-mer frequency, TF over GST control)"
same,binding signal,SPIC,"1.41 fold enrichment (6-mer frequency, TF over GST control)"
same,binding signal,ELF4,"1.37 fold enrichment (6-mer frequency, TF over GST control)"
same,binding signal,ELK4,"1.24 fold enrichment (6-mer frequency, TF over GST control)"
same,binding signal,ETV2,"1.48 fold enrichment (6-mer frequency, TF over GST control)"
same,binding signal,ELF3,"1.25 fold enrichment (6-mer frequency, TF over GST control)"
same,binding signal,CRX,"1.28 fold enrichment (6-mer frequency, TF over GST control)"
same,binding signal,ETV1,"1.32 fold enrichment (6-mer frequency, TF over GST control)"
